From PubChem BioAssay
Autofluor counter – flagged as autofluorescent in microsphere protease counterscreen | compound autofluorescence counterscreen, microsphere flow cytometry; active compounds read high | fluorescence intensity (no concentration beside the values) | hit rate 3.1% among 360,000 | AID 624483; in the data active means fluorescence intensity above about 16000; inconclusive means no clear call, values can overlap the other calls
BoNT A protease – BoNT/A light chain protease inhibitors, primary screen, biochemical, flow cytometry, MLPCN library; inhibition, % at 10 µM; hit rate 0.17% among 360,000; Botulinum neurotoxin type A light chain protease (Clostridium botulinum A str. ATCC 3502); multiplex microsphere protease substrate cleavage; further: plate controls were buffer without enzyme for full effect and enzyme alone for no effect
BoNT F protease – BoNT/F light chain protease inhibitors, primary screen, biochemical, flow cytometry, MLPCN library; Multiplex microsphere protease cleavage assay; hit rate 0.22% among 360,000; AID 588497, 2011; inhibition, % at 10 µM; in the data active means inhibition above about 35%, passing the limit was not always enough; inconclusive means no clear call, values can overlap the other calls; further: plate controls were buffer without enzyme for full effect and enzyme alone for no effect
Vc quorum ag – inducers of Vibrio cholerae quorum light production without autoinducers, primary screen, BH1578 luxS cqsA deficient, single point; V. cholerae BH1578 lux reporter, luminescence, 6 h; activation, % at 18.7 µM; hit rate 0.16% among 350,000; in the data active means activation mostly above about 9.7%, no sharp cut-off; inconclusive means no clear call, values can overlap the other calls; inactive means mostly below about 3.7%
Anthrax LF prot – Bacillus anthracis LF protease inhibitors, primary screen, biochemical, multiplex microsphere, MLPCN library; Lethal factor (Bacillus anthracis), P15917; multiplex microsphere protease cleavage assay; inhibition, % at 10 µM; hit rate 0.12% among 360,000; AID 588501, 2011; further: plate controls were buffer without enzyme for full effect and enzyme alone for no effect
Target sequence (P15917 whole entry, looked up): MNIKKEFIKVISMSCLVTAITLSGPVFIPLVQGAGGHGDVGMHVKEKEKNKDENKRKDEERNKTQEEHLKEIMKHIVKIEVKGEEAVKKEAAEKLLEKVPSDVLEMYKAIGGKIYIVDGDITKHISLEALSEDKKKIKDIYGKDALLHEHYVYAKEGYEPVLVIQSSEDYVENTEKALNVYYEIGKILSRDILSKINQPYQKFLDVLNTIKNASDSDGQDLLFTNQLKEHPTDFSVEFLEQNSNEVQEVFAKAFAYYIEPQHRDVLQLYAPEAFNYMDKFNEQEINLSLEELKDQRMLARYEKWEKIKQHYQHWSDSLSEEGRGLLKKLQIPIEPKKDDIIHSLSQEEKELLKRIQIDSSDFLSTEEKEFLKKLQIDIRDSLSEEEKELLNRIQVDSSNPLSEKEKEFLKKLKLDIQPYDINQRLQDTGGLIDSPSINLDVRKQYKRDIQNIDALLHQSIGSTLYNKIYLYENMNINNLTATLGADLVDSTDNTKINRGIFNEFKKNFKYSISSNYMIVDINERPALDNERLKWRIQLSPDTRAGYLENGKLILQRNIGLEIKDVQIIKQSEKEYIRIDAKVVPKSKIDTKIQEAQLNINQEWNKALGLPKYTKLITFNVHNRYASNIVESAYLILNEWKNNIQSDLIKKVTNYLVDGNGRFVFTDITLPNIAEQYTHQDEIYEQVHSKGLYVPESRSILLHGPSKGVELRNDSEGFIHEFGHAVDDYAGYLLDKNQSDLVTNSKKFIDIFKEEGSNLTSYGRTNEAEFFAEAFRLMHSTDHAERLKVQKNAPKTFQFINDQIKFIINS
* hit, by the source's call; i = inactive; ? = inconclusive; . = no result given. The list is not random: actives were taken first. Their share in the collection is about 3.5%. Unless noted, no stated cut-off is given here; in the data, active means inhibition above about 30%; inconclusive means no clear call, values can overlap the other calls; inactive means below that.

SMILES	Autofluor counter	BoNT A protease	BoNT F protease	Vc quorum ag	Anthrax LF prot
COc1ccc(C(=O)NCc2c(C)oc(C)c2C(=O)O)cc1	3063	1	36*	0	-4
Cc1cc(C)c(S(=O)(=O)N2CCN(c3ccc([N+](=O)[O-])c(NCC4CCCO4)c3)CC2)c(C)c1 (stereo not drawn)	8601	1	8	i	0
Cc1cc(C)c2nc3sc(=Cc4ccc(-c5ccccc5C(=O)O)o4)c(=O)n3c2c1	3590	0	6	-1	6
COc1cccc(-n2nnc3c(=O)n(Cc4ccc(Br)cc4)cnc32)c1	21527*	-5	-6	0	-4
COc1ccc(-n2c(O)c(C(C)=NCCN3CCNCC3)c(=O)[nH]c2=O)cc1	22171*	3	6	-7	1
COc1cccc(-n2c(SCC(N)=O)nc3ccccc3c2=O)c1	3468	0	-3	-1	-2
Cc1ccc(CC(=O)NCC(C)C)cc1	22914*	1	3	i	1
CC1=C(C(=O)Nc2ccccc2)C(c2cccc([N+](=O)[O-])c2)Nc2nc3ccccc3n21 (stereo not drawn)	23880*	-3	-3	0	-2
CC(C)(C)c1ccc(C(=O)Nc2c3c(nn2C(C)(C)C)CS(=O)(=O)C3)cc1	?	4	-8	i	-6
CN(C)c1ccc2nc3ccc(=O)cc-3sc2c1	2898	4	-3	i	-2
O=C(NCCCN1CCOCC1)c1c(F)c(F)c(F)c(F)c1F	6552	-1	-4	i	-2
CC(C)(C)CCN1CCC(CN2CCNC2=S)CC1	2891	0	-6	0	0
Cc1cc(/C=N\NC(=O)CC(=O)NC2CCCCC2)c(C)n1-c1cccc(Cl)c1Cl	1967	-1	2	0	-2
Cc1ccc(S(=O)(=O)Nc2cccc(-c3ccc4nnc(C)n4n3)c2)s1	2207	0	3	-6	0
O=C1/C(=C\c2ccccn2)SC(=S)N1c1ccc(S(=O)(=O)Nc2nccs2)cc1	3634	-3	?	-1	30*
CCc1ccc(CCC(=O)Nc2sc(C)c(C)c2C(=O)OC)o1	21036*	-1	-3	0	-5
COc1ccccc1CCC(=O)N1CCN(S(=O)(=O)c2cccc(F)c2)CC1	4970	10	5	i	-2
Cn1c(C2CCCCC2)nc2ccccc21	.	.	.	i	.
Cc1ccc2c(c1)CCCN2C(=O)C1CCCO1 (stereo not drawn)	22991*	-3	-2	-1	-2
O=C1CC(=O)N(CCc2ccccc2)C(=O)N1CCc1ccccc1	22637*	2	-3	-1	-2
COc1cccc(CN(C)C(=O)C2CC(=O)N(c3ccc4c(c3)OCCO4)C2)c1 (stereo not drawn)	.	.	.	0	.
Cn1c(=O)cc(OCC(=O)N2CCCc3ccccc32)c2ccccc21	21145*	-2	-6	-1	1
O=C(CSc1nnc(Cc2ccccc2)o1)NCc1ccco1	21761*	1	1	i	-9
O=C(Nc1ccc2oc(-c3ccccc3)nc2c1)C1CCCO1 (stereo not drawn)	2092	-2	-30	0	-2
O=C(/C=C/c1ccco1)OCC(=O)N1CCCCC1	2790	0	2	i	-4
SMILES	Autofluor counter	BoNT A protease	BoNT F protease	Vc quorum ag	Anthrax LF prot
O=Cc1ccc(-c2cccs2)s1	2852	1	-9	i	-5
O=C(O)c1ccc(Cl)c(S(=O)(=O)NCc2cccnc2)c1	3280	-1	0	-1	-2
Fc1ccccc1CSc1ncnc2c1oc1ccccc12	19470*	3	8	-7	-1
Cc1ccc(OCC(=O)NN2C(=O)c3ccccc3C2=O)cc1	6199	0	-10	0	-4
COC(=O)CCSCC(=O)N1N=C(c2ccc(Br)cc2)CC1c1cccc(OC)c1OC (stereo not drawn)	3427	0	-6	0	-6
Cc1ccc(C)c(NC(=O)c2cnc3n(c2=O)CCS3)c1	3170	-2	-17	0	0
Cc1cc(N2CCOCC2)nc2ccc(NC(=O)CCC(=O)N3CCC(C)CC3)cc12	19171*	2	0	i	-2
Cc1ccc(C(=O)C(OC(=O)CNS(=O)(=O)c2ccccc2)c2ccccc2)cc1 (stereo not drawn)	19423*	?	2	i	-2
Cc1ccc(OCC(O)CN2CCN(c3ccc(C)cc3)CC2)cc1 (stereo not drawn)	4328	-1	?	i	-5
c1ccc(-n2ncc3c(NCc4ccccn4)ncnc32)cc1	24065*	-1	-2	-1	0
CCN(CC)S(=O)(=O)c1cc(OC)c(Cl)cc1OC	5130	-3	-8	0	-6
O=C(Nc1nc2c(s1)CCCC2)C1CCCN1C(=O)c1cccs1 (stereo not drawn)	16410*	0	-1	4	0
OC[C@@H](O)C1OC2NC(=S)OC2C1O (stereo partly drawn)	4555	-1	1	i	-3
CC(C)C(=O)N1CCN(c2ccc(NC(=O)c3ccc4c(c3)OCCO4)cc2Cl)CC1	16164*	?	1	-2	-5
COC(=O)c1ccc(S(=O)(=O)NCCSc2nnc3c4ccccc4n(C)c3n2)cc1	23909*	?	-2	i	0
O=C(/C=C/c1ccc(Cl)cc1Cl)NCCSc1ccccc1	2012	0	1	0	-1
CCOC(=O)c1sc(N2C(=O)C(O)=C(C(=O)c3ccco3)C2c2ccc([N+](=O)[O-])cc2)nc1C (stereo not drawn)	5130	2	3	0	2
O=C(N/N=C/C=C/c1ccc2c(c1)OCO2)C(O)c1ccccc1 (stereo not drawn)	3186	-2	?	0	18
CC(C)OC(=O)c1ccc(Cn2nnc3ccccc3c2=O)cc1	20849*	4	7	i	0
O=C(CN1C(=O)C2CCCN2c2ncc(Cl)cc21)NCc1ccc2c(c1)OCO2 (stereo not drawn)	3689	0	-4	i	0
CCC(=O)Nc1ccccc1C(=O)OCC(=O)c1ccc2ccccc2c1	23453*	-1	-1	2	-4
FC(F)(F)c1nnc2c(Sc3ccccn3)nc3ccccc3n12	22962*	1	3	i	1
Fc1ccc(CNc2ncnc3c2cnn3-c2ccccc2)cc1	4065	0	?	i	2
COC(=O)CNC(=O)c1c(-c2c(Cl)cccc2Cl)noc1C	23118*	2	-1	i	0
O=C(Nc1ccccc1N1CCCCC1)c1ccc(N2C(=O)c3ccccc3C2=O)cc1	16910*	0	-1	-6	-2
N#Cc1cc([N+](=O)[O-])c(-n2nnc3ccccc32)c([N+](=O)[O-])c1	4249	0	-4	-4	0
